# Measurements taken from PubChem BioAssay AID588651 (The Scripps Research Institute Molecular Screening Center, 2011).
# The source made the active and inactive calls. No stated cut-off is given here; in the data, active means inhibition above about 65%; inactive means the rest.
# System: Antitargets
# Experiment: Fam108b inhibitors and proteome off-target selectivity – biochemical, gel-based ABPP, recombinant soluble Fam108b, HTS hits, complex proteome, late-stage follow-up (AID 588651);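 further: Fam108b spiked into mouse brain membrane proteome; tested at 20 µM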
# Details: FP-rhodamine labeling in proteome
row,SMILES,outcome
1,N=c1oc2cc(O)ccc2cc1C(=O)Nc1ccc(Br)cc1,inactive
2,Cc1ccc2nc(CSc3nc(C)ccc3C#N)[nH]c2c1,inactive
3,CN(C)S(=O)(=O)c1cccc(NC(=O)COC(=O)c2cc(-c3cccc(Br)c3)nc3ccccc23)c1,inactive
4,O=C(Nc1ccc(-c2csc(Nc3ccc(Cl)cc3)n2)cc1)c1cccc(C(F)(F)F)c1,active
5,Nc1cc(C(=O)O)c(N)c2c1C(=O)c1ccccc1C2=O,inactive
6,CCN(CC)S(=O)(=O)c1cc(NC(=O)COC(=O)c2sc3ccccc3c2Cl)ccc1C,inactive
7,COc1ccc2oc(=O)c(-c3csc(Nc4cccc(O)c4)n3)cc2c1,inactive
8,Oc1oc(-c2ccccc2Br)nc1C=Nc1ccccn1,active
9,COc1cccc2c1C(=O)c1c(O)c3c(c(O)c1C2=O)C[C@@](O)(C(=O)CO)C[C@@H]3O[C@H]1C[C@H](N)[C@H](O)[C@H](C)O1,inactive
10,CCNc1ccc2noc3c2c1C(=O)c1ccccc1-3,inactive
11,O=C(NCC1CC1)c1ccc(Nc2nc3ccc(Br)cc3[nH]2)cc1,inactive
12,Oc1ccccc1-c1nc2c3ccccc3c3ccccc3c2[nH]1,inactive
13,CC1(C)CC(=O)C2=C(C1)c1c(ccc3ccccc13)NC2c1cc([N+](=O)[O-])cc([N+](=O)[O-])c1O (stereo unspecified),inactive
14,Cc1nc2scc(-c3ccccc3)c2c(=O)o1,inactive
15,COc1ccc(S(=O)(=O)/N=C2\C=C(Nc3ccc(O)cc3)C(=O)c3ccccc32)cc1,inactive
16,O=C(Nc1ccc(-c2csc(Nc3cccc(C(F)(F)F)c3)n2)cc1)c1cccc(C(F)(F)F)c1,inactive
